To fix the notation:
T1: UNK ZnF1-3 (human, UniProt Q9C0B0 31-174)
T1 sequence: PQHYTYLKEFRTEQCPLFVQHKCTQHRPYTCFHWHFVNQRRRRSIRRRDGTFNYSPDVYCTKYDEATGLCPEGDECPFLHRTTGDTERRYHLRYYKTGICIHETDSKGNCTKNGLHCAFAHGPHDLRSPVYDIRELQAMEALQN

B1: 76906679_76906799_897_3pUTR_ENSMUSG00000022010_ENSMUST00000022587|mouse|control|control (ssRNA)
RNA: GGGAGUUCUACAGUCCGACGAUCUGGGGAGGGUUGAAAAGGCACAGAGCUCCUCGGGGUCAAUUAAACCAUUCCUCAGACAUCUGCCACGUUGCACAGGGCACAUCCCUGCUCACUCUCUGAUUAACCUUUAAUUCACUCAACCAACAGAGGAUUGAGCAUCA
B2: 129354385_129360783_1558_CDS_ENSG00000056277_ENST00000370978|human|control|control (ssRNA)
RNA: GGGAGUUCUACAGUCCGACGAUCAUGUUCAGCUUUCUCCUUGCUGGUCAAAAAUUGUAGUCUGCAUUUUGGGCAACGAUGAACUCCUUUUUUCUGAUGCUUCAUGUAAUGAUUCAUGUAGGGGGUUGCCAUUUUACUAACUUUCAACAGAGGAUUGAGCAUCA
B3: chr2:219525992:219525993:+_ENSG00000074582_ENST00000359273|hu_mus|FALSE|FALSE (ssRNA)
RNA: GGGAGUUCUACAGUCCGACGAUCGAUCCAUUUUCCCUGAUACCAAAUGAAGUGGUUUCCAGGGCUGGGGAUAAAUUCAAACUUGGUGGAGAUCCGGCCACUUUCAUGCUGAAGGUAUGAGGUUUCAACACUGAGGUGCUGAGUCAACAGAGGAUUGAGCAUCA
B4: 156047189_156047309_678_CDS_ENSG00000254726_ENST00000532414|human|control|control (ssRNA)
RNA: GGGAGUUCUACAGUCCGACGAUCGAUGGUUGCCCCUUUGGGGCCCACCACCAGCCCCACCACGCGGUAGGGCACCCGCACACGGAUGGUCACCUGGCCGGGCAGAGCAGGAGCCACACCAAAGGCGGCGCCUGACUUGUUGCGCAACAGAGGAUUGAGCAUCA
B5: 107436344_107436464_280_CDS_ENSMUSG00000020721_ENSMUST00000106746|mouse|control|control (ssRNA)
RNA: GGGAGUUCUACAGUCCGACGAUCGGCAAUUCUGUAAAGAAGACUCUCAAUUUUGAUGCGCUCAACCUCCACCGGGCACGGCCCUGUGAAGUCUGCCAUGGAGUACUGGCCAAGAGAGAGCAGGGCGUCGGUGCAGUGCUGGAGCAACAGAGGAUUGAGCAUCA
B6: 139370288_139370408_1793_CDS_ENSG00000148396_ENST00000313050|human|control|control (ssRNA)
RNA: GGGAGUUCUACAGUCCGACGAUCGGUUGAGGGCUGGGACACGCUGCCACGGUAAUUCUGGCUCACAGUGGUCUCGUCUGUUUCACCUCCUACGGGAGAAGAAUCGAUUUGCUUAAAAAAACUACCUGAAGCUUCAUCCUCGGGCAACAGAGGAUUGAGCAUCA
B7: 15271559_15271679_6895_CDS_ENSG00000074181_ENST00000263388|human|control|control (ssRNA)
RNA: GGGAGUUCUACAGUCCGACGAUCGGGAAGUGGCUGGGCAGGCAGUGCCCCAGUGGUGGUGGCCAUGGCCCCAGUGGCAGUGGCUGGGCUAGGCGUGGAUUCGGACCAGUCUGAGAGGGAGGGAGGUGAGGGGCUGGCCCAGUGCAACAGAGGAUUGAGCAUCA
B8: 129698844_129698964_1004_3pUTR_ENSMUSG00000026349_ENSMUST00000027587|mouse|control|control (ssRNA)
RNA: GGGAGUUCUACAGUCCGACGAUCCUGCUAGCACUGAUAAAUUAUCAGAUGCACGGCUAUCUUGAACAGAAGUACUUCCUGAAUUUAGAGGUAUUGGAGCAGGGAACGUUGAUGUUGAUGGUUUCUGAAAGCUUGGGUUGGCAGCAACAGAGGAUUGAGCAUCA
B9: chr1:184247048:184247049:-_ENSMUSG00000047539_ENSMUST00000051431|mus_mus|FALSE|FALSE (ssRNA)
RNA: GGGAGUUCUACAGUCCGACGAUCCUGGAGCUAGAGCCAUAUUCCAAUCUACUUCCUAUUCCGAAGUCGUUUGGAUUUCCUAAGAGAGUCUAUGGCUUCCGUUGCCUUCCGUCGUUUCCGAGGGGACUCCUCACUCUGCCCAGACAACAGAGGAUUGAGCAUCA
B10: chr11:20101544:20101545:+_ENSMUSG00000020149_ENSMUST00000020358|mus_hu|FALSE|FALSE (ssRNA)
RNA: GGGAGUUCUACAGUCCGACGAUCUGCCGCAGCCGCCGCCCUGACUCUCCGCGCCACGGGUAAUCGAAAGAAAGGAAUGAGAUAGGCUGUUCCGGGAGAGCAAACGUCUUCCCCUACUCCGUCCCCUAGAACACAAUCAGCAGCCAACAGAGGAUUGAGCAUCA
B11: chr17:56552419:56552420:-_ENSMUSG00000013236_ENSMUST00000086828|mus_mus|mus_mus_mus_hu_False|68_68 (ssRNA)
RNA: GGGAGUUCUACAGUCCGACGAUCAAAAAAUACACUAUUUAAAAAAAAUGAAAUGUCACGGGAUACAAAAAAAUAUAGAGUUUUAAAAGAAAGCUGGAUUCUGGUCCCAGCCCAGUGUCCCCAGGCUGCAGAGCGGGGAGGAGCCAACAGAGGAUUGAGCAUCA
B12: chr15:76910149:76910150:-_ENSMUSG00000033565_ENSMUST00000166610|mus_mus|FALSE|FALSE (ssRNA)
RNA: GGGAGUUCUACAGUCCGACGAUCAAUGCUGACGGAGGGAAGUCAUGUCUCUUAGGGGAAAGGAUCAGCUCAUCACUCGCUAUAUAACGCAGCCAAACGGGCUGCCCAACAAGCACGCACACAAGAAAUACUGUUAACAGAAAACAACAGAGGAUUGAGCAUCA
B13: chr17:56552419:56552420:-_ENSMUSG00000013236_ENSMUST00000086828|mus_mus|mus_mus_mus_hu_False|58_68 (ssRNA)
RNA: B11 RNA with G77C, G79C, U81A
B14: chr17:56552419:56552420:-_ENSMUSG00000013236_ENSMUST00000086828|mus_mus|mus_mus_mus_hu_False|18_68 (ssRNA)
RNA: B11 RNA with U117G, C119A, C120G, C121G, A122C, G123A, C125G, U126G

Substitutions are numbered along the chain they refer to. Whole data set: some 24,000 sequences, median “enrichment r” near 0.99, cut for the highest 2% near 3.7. The full list was thinned out, with the highest values kept by preference.

In the test the target is T1, UNK ZnF1-3. As to the kind of experiment: nsRBNS (natural sequence RNA bind-n-seq); RBNS binding buffer (assumed for nsRBNS): 25 mM Tris pH 7.5, 150 mM KCl, 3 mM MgCl2, 0.01% Triton X-100, 500 ug/ml BSA, 20 U/ml SUPERase-In, 4 C; UNK is unkempt and MSI1 is Musashi-1; names of the RNAs are library labels; protein concentration not given here; high values mean tight binding.
B1 showed a binding signal of 1.14 enrichment R.

Molecule B2 had a binding signal of 0.531 enrichment R.

B3 returned a binding signal of 0.804 enrichment R.

With B4, the binding signal amounted to 0.73 enrichment R.

On to B5, for which the binding signal is 0.894 enrichment R.

B6 had a binding signal of 0.768 enrichment R.

On to B7, for which the binding signal worked out at 2.43 enrichment R.

In the case of B8, the binding signal was 1.96 enrichment R.

Molecule B9 yielded a binding signal of 0.688 enrichment R.

As for B10, the binding signal was 1.67 enrichment R.

Consider B11, for which the binding signal is 7.63 enrichment R.

B12 returned a binding signal of 1.79 enrichment R.

As for B13, the binding signal is 11.3 enrichment R.

Take B14: the binding signal came out at 7.03 enrichment R.

The record behind these values is paper PMC12136788.
